Giardia killer – kills Giardia lamblia; activity change, % at 7.66 µM, hits read low; Giardia lamblia trophozoite viability; 340,000 compounds, 0.15% hits; AID 540267; in the data active means activity change below about -80%; inconclusive means between about -30% and that limit;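 further: parasites exposed to compound for two days anaerobically before the ATP read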
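Killing of trophozoites was scored by loss of ATP luminescence after a 48 hrs anaerobic exposure to compounds at 37 deg C, using 100 cells per well.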
ASM inhibitor – blocks human secretory acid sphingomyelinase | P17405 | placental ASM, HMU-PC fluorogenic substrate, 60 min | Potency, µM (top dose mostly 57.5 µM), actives largely listed as inhibitors | 340,000 compounds, 0.006% hits | AID 504937
Target sequence (P17405 47-631 limits assumed): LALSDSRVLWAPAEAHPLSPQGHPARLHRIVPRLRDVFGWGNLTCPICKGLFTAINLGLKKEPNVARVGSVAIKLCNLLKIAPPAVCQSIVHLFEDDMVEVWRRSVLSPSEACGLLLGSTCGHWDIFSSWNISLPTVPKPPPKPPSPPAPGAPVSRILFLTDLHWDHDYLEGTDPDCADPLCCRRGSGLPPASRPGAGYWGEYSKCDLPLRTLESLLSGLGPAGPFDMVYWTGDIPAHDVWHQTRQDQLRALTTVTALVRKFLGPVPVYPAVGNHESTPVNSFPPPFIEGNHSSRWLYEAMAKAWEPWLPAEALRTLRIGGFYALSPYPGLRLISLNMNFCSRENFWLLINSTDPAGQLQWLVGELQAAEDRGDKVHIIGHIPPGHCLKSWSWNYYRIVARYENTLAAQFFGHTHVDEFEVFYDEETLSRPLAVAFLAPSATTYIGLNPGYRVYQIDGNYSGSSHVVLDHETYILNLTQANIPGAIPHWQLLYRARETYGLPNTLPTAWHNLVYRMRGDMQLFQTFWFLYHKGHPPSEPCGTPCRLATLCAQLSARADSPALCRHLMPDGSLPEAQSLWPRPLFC
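Steps: dispense placental human ASM, pin compound, wait 10 min at room temperature, add HMU-PC0 substrate at 9 uM final, incubate 60 min at 37 °C, add stop solution raising pH to 10, read fluorescence.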
KB-V1 MDR tox – KB-V1 MDR subline cytotoxicity; 400,000 compounds, 3.4% hits; KB-V1 MDR cells viability, CellTiter-Glo, 72 h; Potency, µM (doses to about 46.1 µM), most hits filed as cytotoxic; further: nearly all actives have a fitted effect of over 60% in size
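Cells of the MDR subline KB-V1 are plated, dosed with compound at multiple concentrations, and incubated 72 h at 37 degrees C; CellTiter-Glo is then added and luminescence read after 10 min.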
MCF10A rereplic – DNA re-replication induction in MCF 10a cells. MCF 10A DNA re-replication, Hoechst nuclear intensity, 48 h. Potency, µM (top dose mostly 46.1 µM), most hits filed as activators. 350,000 compounds, 2.9% hits. AID 624296; further: nearly all actives have a fitted effect of over 50% in size
SW480 rereplic – inducers of DNA re-replication in SW480 colon cancer cells; Potency, µM (series often up to 46.1 µM), usual class: activators; 340,000 compounds, 1.8% hits; SW480 DNA re-replication, Hoechst DNA content imaging, 48 h; further: nearly all actives have a fitted effect of over 55% in size
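Compounds, transferred as 23 nL by pin tool, were incubated with cells for 48 hr; DNA content per nucleus was then quantified by Hoechst staining and fluorescence plate imaging.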
KB-3-1 cytotox – KB-3-1 parental cell cytotoxicity. KB-3-1 viability, CellTiter-Glo ATP luminescence, 72 h. AID 1347075. Potency, µM (series often up to 46.1 µM), hits mostly cytotoxic. 400,000 compounds, 1.4% hits; further: nearly all actives have a fitted effect of over 60% in size
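Cytotoxicity in the drug-sensitive parental line KB-3-1 was scored as loss of CellTiter-Glo luminescence following 72 h incubation with compound. Values come from curve fitting of normalized concentration-response data.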
Each line names hits and unclear results; the compound was inactive in the other large screens. An excerpt weighted towards active compounds, which were near 6.9% of everything screened. Unless noted, the call rests on the fitted dose curve; in most records, active means well fitted curve in the direction sought with a large enough effect; inconclusive means small, poorly fitted or top-dose-only effect, or another doubt; inactive means no such curve, though single readings can be large; an effect the other way counts as inactive or inconclusive.

C[C@]12CCC3C(CCC4=CC(O)CC[C@@]43/C=N/O)C1(O)CCC2C1=CC(=O)OC1 (stereo not given in full)	KB-V1 MDR tox 0.65µM, MCF10A rereplic inconclusive, SW480 rereplic 3.7µM, KB-3-1 cytotox 0.29µM
Cc1cccc(-n2c(/C=C/c3ccc([N+](=O)[O-])o3)nc3ccccc3c2=O)c1	Giardia killer -88, KB-V1 MDR tox 10µM, MCF10A rereplic 2.3µM, SW480 rereplic 6.5µM, KB-3-1 cytotox 10µM
COc1cc2c(c(OC)c1OC)-c1ccc(O)cc1[C@@H](NC(C)=O)CC2	MCF10A rereplic inconclusive, SW480 rereplic inconclusive, KB-3-1 cytotox 0.016µM
COCCCn1c(N)c(C(=O)OC(C)COC)c2nc3ccccc3nc21 (stereo not given)	KB-V1 MDR tox inconclusive
CC12CCC3C(CCC4(O)CC(O)CCC34C=NO)C1(O)CCC2C1=COC(=O)C1 (stereo not given)	KB-V1 MDR tox inconclusive, MCF10A rereplic inconclusive, SW480 rereplic 1.6µM, KB-3-1 cytotox 0.37µM
COc1ccc(CN2Cc3cnnn3-c3ccccc3C2c2ccccc2)cc1 (stereo not given)	KB-V1 MDR tox inconclusive, MCF10A rereplic 16µM, SW480 rereplic inconclusive, KB-3-1 cytotox inconclusive
CCCCn1nnnc1C(c1cccc2ccccc12)N1CCC2(CC1)C(=O)NCN2c1ccccc1 (stereo not given)	KB-V1 MDR tox 21µM, KB-3-1 cytotox inconclusive (no result: Giardia killer, ASM inhibitor, MCF10A rereplic, SW480 rereplic)
Cc1cccc(-n2c(/C=C/c3c(C)[nH]c4ccccc34)nc3ccccc3c2=O)c1	none (no result: Giardia killer, ASM inhibitor, MCF10A rereplic, SW480 rereplic)
COc1cc2c(c(OC)c1OC)-c1ccc(O)c(=O)cc1[C@@H](NC(C)=O)CC2	KB-V1 MDR tox inconclusive, MCF10A rereplic 16µM, SW480 rereplic 18µM, KB-3-1 cytotox inconclusive
O=c1n(Cl)c(=O)n(Cl)c(=O)n1Cl	none (no result: Giardia killer, ASM inhibitor, KB-V1 MDR tox, KB-3-1 cytotox)
CCOC(=O)C1(c2ccccc2)CCN(CC(=O)Nc2cccc3ccccc23)CC1	KB-V1 MDR tox 3.7µM, MCF10A rereplic inconclusive, SW480 rereplic 21µM
CC(=O)OCC1=C(C(=O)O)N2C(=O)[C@@H](N)[C@@H]2SC1	none (no result: Giardia killer, ASM inhibitor, KB-V1 MDR tox, KB-3-1 cytotox)
COc1ccc(O)c(C(C)(C)C)c1	none
C[C@]12CC[C@@H](O)CC1=CCC1C2CC[C@]2(C)C(=O)[C@H](F)CC12 (stereo not given in full)	none
COc1cccc(C2SCC(=O)Nc3c2c(C)nn3-c2ccc(C)c(Cl)c2)c1OC (stereo not given)	none (no result: Giardia killer, ASM inhibitor, MCF10A rereplic, SW480 rereplic)
C[C@@H](Cc1ccccc1)NCCC(c1ccccc1)c1ccccc1	none (no result: Giardia killer, ASM inhibitor, KB-V1 MDR tox, KB-3-1 cytotox)
CCOc1ccccc1NC(=O)c1cccn(Cc2ccccc2C)c1=O	KB-V1 MDR tox inconclusive (no result: Giardia killer, ASM inhibitor, MCF10A rereplic, SW480 rereplic)
O=C(Nc1nccs1)c1c(O)c2c(n(Cc3ccco3)c1=O)CCCC2	KB-V1 MDR tox 12µM, KB-3-1 cytotox inconclusive
O=C(CCn1c(=O)oc2ccccc21)N1CCN(c2ccccc2Cl)CC1	KB-V1 MDR tox 4.1µM, MCF10A rereplic 9.2µM, SW480 rereplic inconclusive, KB-3-1 cytotox 6.5µM
Cc1cccc(C(=O)NCCC(=O)NCc2ccccc2F)c1	MCF10A rereplic inconclusive
Cc1c(C(=O)O)cc(-c2ccccc2)n1Cc1ccccc1	none
Cc1cccc(N2CCc3c2nc2ccccc2c3N)c1	KB-V1 MDR tox inconclusive, MCF10A rereplic 15µM, KB-3-1 cytotox inconclusive
CCCCCCCCCC(CC)c1ccc(S(=O)(=O)O)cc1 (stereo not given)	SW480 rereplic inconclusive (no result: Giardia killer, ASM inhibitor, KB-V1 MDR tox, KB-3-1 cytotox)
COc1ccc(NC(=O)CN(C)S(=O)(=O)c2ccc3[nH]c(=O)oc3c2)cc1	SW480 rereplic inconclusive
O=c1[nH]c(=S)n(CCC2=CCCCC2)c(O)c1/C=N/N1CCOCC1	MCF10A rereplic 18µM, SW480 rereplic inconclusive
CCC(C)NC(=O)c1c(N)n(CCCOC)c2nc3ccccc3nc12 (stereo not given)	KB-V1 MDR tox 8.2µM, MCF10A rereplic 4.1µM, SW480 rereplic 7.3µM
O=C(COc1ccccc1Cl)N1CCN(CCc2ccccn2)CC1	none (no result: Giardia killer, ASM inhibitor, MCF10A rereplic, SW480 rereplic)
CC12CCC3c4ccc(OP(=O)(N5CC5)N5CC5)cc4CCC3C1CCC2=O (stereo not given)	ASM inhibitor inconclusive, KB-V1 MDR tox inconclusive, MCF10A rereplic inconclusive
CC1CC2(C)C(CCC3C2CCC2(C)C(OP(=O)(N4CC4)N4CC4)CCC32)CC1=O (stereo not given)	MCF10A rereplic 13µM
C[C@H](N)Cc1ccccc1	none (no result: Giardia killer, ASM inhibitor, KB-V1 MDR tox, KB-3-1 cytotox)
Cc1cccc(-n2c(/C=C/c3cccc4ccccc34)nc3ccccc3c2=O)c1	KB-V1 MDR tox inconclusive (no result: Giardia killer, ASM inhibitor, MCF10A rereplic, SW480 rereplic)
Brc1nc(-c2ccccc2)nc(-c2ccccc2)c1Br	KB-V1 MDR tox inconclusive, MCF10A rereplic inconclusive
COc1ccc(S(=O)(=O)Nc2ccccc2OC)cc1N=Nc1c(O)[nH]c(=S)[nH]c1=O	MCF10A rereplic 21µM
Cc1onc(-c2ccccc2)c1C(=O)N[C@@H]1C(=O)N2C1SC(C)(C)[C@@H]2C(=O)O (stereo not given in full)	SW480 rereplic inconclusive
O=c1c2ccccc2nc(/C=C/c2ccc([N+](=O)[O-])o2)n1-c1ccc(O)cc1	Giardia killer -85, KB-V1 MDR tox inconclusive, MCF10A rereplic inconclusive, SW480 rereplic 4.6µM, KB-3-1 cytotox inconclusive
CC12CCC3C(CCC4(O)CC(O)CCC34C=O)C1(O)CCC2C1=CC(=O)OC1 (stereo not given)	KB-V1 MDR tox inconclusive, MCF10A rereplic inconclusive, SW480 rereplic inconclusive, KB-3-1 cytotox 1.3µM
CC[C@]1(C(=O)OC)[C@H]2C(=O)N(Cc3ccccc3)C(=O)[C@H]2[C@H]2CN=C(SCc3ccc(C(=O)OC)cc3)N21	SW480 rereplic inconclusive, KB-3-1 cytotox inconclusive
NCCc1ccc(OCc2ccccc2)c(OCc2ccccc2)c1	KB-V1 MDR tox 23µM, MCF10A rereplic inconclusive, SW480 rereplic inconclusive, KB-3-1 cytotox inconclusive
CC1CCN(c2ccccc2NC(=O)c2cc3ccccc3o2)CC1	MCF10A rereplic inconclusive
C[C@H]1[C@H](OC(=O)CCC(=O)NCc2ccc(C(=O)O)cc2)O[C@@H]2O[C@@]3(C)CC[C@H]4[C@H](C)CC[C@@H]1C24OO3	KB-V1 MDR tox 15µM, MCF10A rereplic inconclusive, SW480 rereplic inconclusive, KB-3-1 cytotox 8.2µM
c1ccc(C2c3ccccc3-n3nncc3CN2CC2CCCCC2)cc1 (stereo not given)	KB-V1 MDR tox inconclusive, MCF10A rereplic inconclusive
CC12CCC3C(CC=C4CC(O)CCC43C)C1C/C(=C\c1cccc(F)c1)C2=O (stereo not given)	MCF10A rereplic 5.8µM
CC1C(OC(=O)CCC(=O)NC(C)(C)CO)O[C@H]2OC3(C)CC[C@H]4[C@H](C)CCC1C24OO3 (stereo not given in full)	KB-V1 MDR tox 13µM, SW480 rereplic inconclusive, KB-3-1 cytotox 10µM
COc1ccc(Cn2c(=O)oc3ccc(C)cc32)cc1OC	KB-V1 MDR tox inconclusive, SW480 rereplic inconclusive
Oc1cccc[c]1[Hg][Cl]	SW480 rereplic inconclusive (no result: Giardia killer, ASM inhibitor, KB-V1 MDR tox, KB-3-1 cytotox)
CN1CCc2nc(N)c(C#N)c(-c3ccccc3)c2C1	none
Oc1cc[c]([Hg][Cl])cc1	MCF10A rereplic 1.1µM, SW480 rereplic inconclusive (no result: Giardia killer, ASM inhibitor, KB-V1 MDR tox, KB-3-1 cytotox)
COCCCn1c(N)c(C(=O)Nc2ccccc2)c2nc3ccccc3nc21	MCF10A rereplic inconclusive, SW480 rereplic 21µM, KB-3-1 cytotox inconclusive
